Hit rate of the full screen: of about 200,000 compounds, about 5,100 (2.5%) were called active.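 How the source made its calls: active means activation above the screen-wide mean activation plus 3 SD (cut at about 130% in these data); inactive means the rest.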 What follows is part of a selection rich in actives, with near analogues and random picks from the rest.

The nature of this test: STAT1 signaling activators, primary screen, cell-based, HTS, luciferase reporter (AID 932).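 Further: raw ratio to IFN-gamma control signal so 100% means no change and 0% no light.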 The settings on record: NIH 3T3 STAT1-luciferase reporter, IFN-gamma, luminescence; at 5.5 µM; active compounds read high; 100% = IFN-gamma alone, no compound.
On to `COc1ccc(-c2noc(CSc3ccc(C)cc3)n2)cc1`, for which the activation (% of control) was 102% (inactive). Take `COc1ccc2nc(Nc3nc4cc5c(cc4s3)OCCO5)sc2c1`: the activation (% of control) was 114% (inactive). Take `O=C(Cn1ncc(N2CCCC2)c(Br)c1=O)c1ccc(Cl)cc1`: the activation (% of control) was 130% (active).

As for `Cc1cc(C)nc(N2CCC(C(=O)Nc3ccc4c(c3)OCCO4)CC2)n1`, the activation (% of control) was 101% (inactive).

On to `COc1cccc(/C=C/C(=O)Nc2ccc3c(c2)OCCO3)c1`, for which the activation (% of control) is 129% (active). In the case of `COc1ccc(CNC(=O)CN2CCC(n3nnc4cc(F)ccc43)CC2)cc1`, the activation (% of control) is 88.1% (inactive). The figure for `COC(=O)c1sccc1NC(=O)c1csc2c1CCCC2` is 106% (inactive); for `CC(=NCC1CCCO1)c1c(O)[nH]c(=O)[nH]c1=O` (configuration not stated) it is 106% (inactive).

With `O=C(N/N=C/c1ccccn1)C12CC3CC(CC(C3)C1)C2`, the activation (% of control) was 103% (inactive). `CCOC(=O)c1c(C)n(C)c2ccc(OC)c(NS(=O)(=O)CC)c12`: the activation (% of control) was 111% (inactive). The figure for `CC(C)(C)C(=O)CSc1nc2ccccc2o1` is 150% (active); for `O=C(/C=C/c1ccco1)Nc1cccc(-c2nc3ccccc3[nH]2)c1` it is 119% (inactive); for `CCCC(=O)Nc1cccc(-c2cn3ccsc3n2)c1` it is 108% (inactive).

As for `CCc1ccc(/C=C2\SC(N3CCOCC3)=NC2=O)cc1`, the activation (% of control) was 103% (inactive).

Turning to `Cc1ccc(S(=O)(=O)N2CCOCC2)cc1C(=O)NC(=S)N(Cc1ccccc1)C(C)C`, the activation (% of control) was 102% (inactive). On to `COc1ccc(C(=O)NCc2nnc(SCCOc3ccccc3)n2C)cc1`, for which the activation (% of control) was 102% (inactive). In the case of `COc1cccc(C(=O)Nc2cc3c(cc2Br)OCCCO3)c1`, the activation (% of control) was 141% (active). With `Cc1ccc(NC(=O)C(=O)NCc2ccco2)c(C)c1`, the activation (% of control) was 126% (inactive). With `COc1ccccc1-n1c(C)nc2cc(C(=O)NCc3ccc4c(c3)OCO4)ccc21`, the activation (% of control) was 98.5% (inactive).

Regarding `CCCOc1ccc(C(=O)NCCc2ccccc2)cc1`, the activation (% of control) is 76.1% (inactive). As to `O=C(CN1CCCCC1)Nc1ccccc1Cl`, the activation (% of control) is 103% (inactive). For `Cc1nc(-c2ccccc2)sc1C(=O)/C=C/c1ccccc1`, the activation (% of control) is 105% (inactive). The figure for `CCOC(=O)c1cccc(NC(=O)CCOc2ccccc2)c1` is 97.3% (inactive). On to `CN(C)CCN=c1cc(-c2ccccc2)oc2ccc(Cl)cc12`, for which the activation (% of control) was 148% (active). On to `COc1ccc(CCNC(=O)/C(C#N)=C2\N=C(NC(=O)c3cccs3)c3ccccc32)cc1`, for which the activation (% of control) is 95.7% (inactive).

Turning to `Cc1ccc(N(C(=O)c2ccc(S(=O)(=O)N(C)C)cc2)C2C=CS(=O)(=O)C2)cc1` (configuration not stated), the activation (% of control) was 96.7% (inactive).

As for `O=C(Nc1cccc(CCc2ccccn2)c1)c1ccc(Cl)cc1`, the activation (% of control) is 96.1% (inactive). Take `Cc1occc1C(=O)NNC(=S)NCC(C)C`: the activation (% of control) is 102% (inactive).

In the case of `Fc1ccc2nc(Nc3nc4c(s3)CCCC4)sc2c1`, the activation (% of control) is 162% (active). On to `Cn1c(=NC(=O)c2ccco2)sc2cccc(F)c21`, for which the activation (% of control) was 135% (active). As to `O=C(CNC(=O)COc1ccccc1)NCCc1ccccn1`, the activation (% of control) is 104% (inactive).

As to `Cc1noc(NS(=O)(=O)c2ccc(N/C=C/C(=O)c3ccccc3)cc2)c1C`, the activation (% of control) is 113% (inactive). Turning to `c1ccc(CCc2nc(-c3ccncc3)no2)cc1`, the activation (% of control) was 117% (inactive). In the case of `COc1ccc(-c2noc(COc3ccc(Cl)c(C)c3)n2)cc1`, the activation (% of control) is 93.9% (inactive).

Turning to `Cc1ccc(-c2cn3cc([N+](=O)[O-])ccc3n2)cc1`, the activation (% of control) was 133% (active).

Take `COc1cc(N=Cc2c(O)[nH]c3ccccc23)cc(OC)c1OC`: the activation (% of control) was 115% (inactive).

On to `C#CCOCCOCCOCCNc1nc(N2CCN(C(=O)[C@H](C(C)C)n3cc(CCO)nn3)CC2)nc(N2CCN(C(=O)[C@H]([C@@H](C)CC)n3cc(CCCN=C(N)N)nn3)CC2)n1`, for which the activation (% of control) is 100% (inactive). Regarding `CC(C)c1ccc(NC(=O)NC2CCCCC2)cc1`, the activation (% of control) is 180% (active). As for `O=C(COc1ccccc1Cl)Nc1ccc(C(=O)c2ccc(C(=O)O)cc2)cc1`, the activation (% of control) is 98% (inactive).

With `COc1ccc(/C=N/NC(=O)Nc2ccc3nsnc3c2)c(OC)c1`, the activation (% of control) was 114% (inactive). The figure for `O=C(NCc1ccc2c(c1)OCO2)c1ccc(Cl)s1` is 99.1% (inactive); for `COc1ccc(NC(=O)/C(C#N)=C\c2cc(OC)c(OCc3ccc(C(=O)O)cc3)cc2Br)cc1` it is 96.6% (inactive); for `CCN(CC)c1ccc(C(=O)c2cnc(/N=C/N(C)C)s2)cc1` it is 118% (inactive). In the case of `Cc1ccc(NN=C2C(=O)OC(C)(C)OC2=O)c(C)c1`, the activation (% of control) is 132% (active). The figure for `Cc1ccccc1-c1nnn(CC(=O)c2ccc(S(=O)(=O)N3CCCC3)cc2)n1` is 96.4% (inactive); for `Cc1ccnc(NC(=O)c2ccco2)n1` it is 101% (inactive); for `O=C(COc1ccccc1[N+](=O)[O-])NC1CC1` it is 92.9% (inactive). Take `COc1ccc(C2Nc3ccccc3C(=O)N2c2ccc(F)cc2)cc1Cn1nnc2ccccc21` (configuration not stated): the activation (% of control) was 103% (inactive). As to `COc1cc(C(=O)OCc2ccc([N+](=O)[O-])cc2)cc(OC)c1OC`, the activation (% of control) is 104% (inactive). Turning to `Cc1cc(C)cc(C(=O)NC2C(=O)N3C(C(=O)O)=C(CSc4nnc(C)s4)CSC23)c1` (configuration not stated), the activation (% of control) is 93.1% (inactive). Consider `CCC(C)N(C(=O)COC(=O)C1C(C(=O)OC)=C(C)NC(C)=C1C(=O)OC)C1CCS(=O)(=O)C1` (configuration not stated), for which the activation (% of control) is 102% (inactive). Turning to `O=C(Oc1ccc([N+](=O)[O-])cc1)c1ccc2ccccc2n1`, the activation (% of control) is 94.7% (inactive).

For the origin of these results see PubChem BioAssay AID932 (The Scripps Research Institute Molecular Screening Center, 2007).
